In PubChem BioAssay AID588689 (Southern Research Specialized Biocontainment Screening …, 2011):
In all, about 340,000 compounds went through this assay and about 1,000 (0.29%) were called active. No stated cut-off is given here; in the data, inconclusive means inhibition above about 29% without an active follow-up result; inactive means below that. These entries were drawn from the full list. Entries with a potency or affinity are not part of this list.

Target: Genome polyprotein (Dengue virus type 2 (strain 16681-PDK53)) (UniProt P29991)
Assay: flavivirus cap methylation enzyme inhibition – biochemical, confirmation dose response, primary screen (AID 588689)
Details: Dengue-2 NS5 methyltransferase capping enzyme assay, at 25 µM, stronger effect = higher value

SMILES | inhibition | inhibition (measured here: pilot screen replicate inhibition)
CN1CCN(c2ccc(NS(=O)(=O)c3ccc(Cl)cc3)cn2)CC1 | -7.03% (inactive) | 
Cc1nnc(NC(=O)CC23CC4CC(CC(C4)C2)C3)s1 | -6.26% (inactive) | 
O=C(Nc1ccc2c(c1)OCO2)C1CCN(S(=O)(=O)c2cccc3cccnc23)CC1 | 2.93% (inactive) | 
CCCOc1ccc(/C=C/C(=O)OCC(=O)N(C)c2c(N)n(Cc3ccccc3)c(=O)[nH]c2=O)cc1OCC | 3.69% (inactive) | 
CC(C)N(O)C(=O)NC(C)(C)C | 0% (inactive) | 
COc1ccc(NC2=CC(=O)N(C)C2=O)cc1 | -10.2% (inactive) | 
COc1ccc(C(=O)Nc2cccc(-c3ccc4nncn4n3)c2)cc1OC | 2.3% (inactive) | 
Cc1c(N=C/C=C2\N(C)c3ccccc3C2(C)C)c(=O)n(-c2ccccc2)n1C | -3.46% (inactive) | 
CCc1cc(=O)oc2c3c(cc(OCC(=O)NCCCn4ccnc4)c12)OC(C)(C)CC3 | -1.45% (inactive) | 
OCC[C@H]1C[C@H](O)[C@@H](O)[C@]2(OCCc3ccccc32)O1 | -1.2% (inactive) | 
CCOc1cc(CNc2ccc(S(N)(=O)=O)cc2)cc(Cl)c1OC | 3.64% (inactive) | 
CCOc1c(Br)cc(CNc2ccc(N3CCOCC3)cc2)cc1OC | 70.4% (inactive) | 
COc1cc(CNc2ccc(N3CCCC3)cc2)cc(Cl)c1OC | 13.9% (inactive) | 
COc1cc(CNc2ccc(N3CCCC3)cc2)ccc1OCc1ccccc1 | 12.3% (inactive) | 
CCOc1c(Cl)cc(CNc2ccc(S(N)(=O)=O)cc2)cc1OC | -1.46% (inactive) | 
COc1cc(CNc2ccc(S(N)(=O)=O)cc2)ccc1OCc1ccccc1F | -6.36% (inactive) | 
Cc1nn(C)c(Cl)c1CN1CCCC(CCC(=O)NCc2ccccc2F)C1 (stereo unspecified) | 0% (inactive) | 
CCN1C(=O)[C@@H]2[C@@H](c3ccc(-c4ccc(OC)cc4)c(OC)c3)N3CCCC[C@@]3(C(=O)OC)[C@@H]2C1=O | 17.5% (inactive) | 
CCN1CCN(C(=O)CCc2nnc(CCc3c[nH]c4ccccc34)o2)[C@@H](C)C1=O | -13.8% (inactive) | 
CN(C(=O)CSc1nnc(-c2cccnc2)n1-c1ccccc1F)C1CCS(=O)(=O)C1 (stereo unspecified) | 5.09% (inactive) | 
O=C(C1=C(c2ccccc2)C(=O)c2ccccc2C1=O)c1ccccc1 | 3.59% (inactive) | 
CC(=O)C1=C(c2ccc(Br)cc2)C(=O)c2ccccc2C1=O | 35% (inactive) | 
COc1cc(NS(=O)(=O)c2ccc(C)cc2)c2c(c1N)C(=O)c1ccccc1C2=O | 9.7% (inactive) | 
Nc1ccc(NC(=O)c2ccccc2)c2c1C(=O)c1ccccc1C2=O | 3.24% (inactive) | 

SMILES | inhibition | inhibition (measured here: pilot screen replicate inhibition)
Cc1cc(C)cc(NC2=C(N)C(=O)c3ccccc3C2=O)c1 | 13% (inactive) | 
Nc1ccccc1NC(=O)c1ccccc1 | 3.27% (inactive) | 
O=C(NCCc1nc2ccccc2[nH]1)/C(=C/c1ccc2c(c1)OCO2)NC(=O)c1ccc(Cl)cc1Cl | -5.82% (inactive) | 
CCCCNC(=O)COC(=O)c1c2c(nc3ccccc13)CCC2 | 4.4% (inactive) | 
Cn1ccnc1C1CCCCN1C(=O)c1cc(COc2ccc(F)cc2F)on1 (stereo unspecified) | 1.47% (inactive) | 
O=C1C(Cl)=C(N2CCOCC2)C(=O)N1CCc1ccccc1 | -0.8% (inactive) | 
Cc1cccc(C)c1N1C(=O)C(Cl)=C(N2CCCC2)C1=O | -10.8% (inactive) | 
CN1CCN(C2=C(Cl)C(=O)N(c3ccc(Cl)cc3)C2=O)CC1 | 14.2% (inactive) | 
CC(C)c1ccc(S(=O)(=O)Nc2ccc(N3CCOCC3)cc2)cc1 | -9.76% (inactive) | 
CN(C)C1=C(Cl)C(=O)N(c2ccc(Cl)c(Cl)c2)C1=O | 26.8% (inactive) | 
O=C1C(Cl)=C(N2CCN(Cc3ccccc3)CC2)C(=O)N1c1ccccc1 | 67.7% (inactive) | 
Cc1ccc(N2C(=O)C(Cl)=C(N3CCCCCC3)C2=O)cc1 | -6.21% (inactive) | 
O=C(Nc1cccc(-n2cccn2)c1)C1CCCN(Cc2cc3ccccc3[nH]2)C1 (stereo unspecified) | -16.8% (inactive) | 
COc1ccc(N2CCN(C3CCCN(C(=O)CN4CCCC4=O)C3)CC2)cc1 (stereo unspecified) | -4.52% (inactive) | 
COCCCN1Cc2cccc(C(=O)O)c2C1=O | -4.84% (inactive) | 
O=C(CCCc1nc(-c2ccc(Cl)cc2)no1)NCC1CCCO1 (stereo unspecified) | 1.63% (inactive) | 
CC1(C)CC(=O)C(C2=NC3(CCCCC3)Cc3ccccc32)=C(O)C1 | 2.33% (inactive) | 
C=C(C1=CCN(S(=O)C(C)(C)C)[C@@H]1CCO)c1ccccc1 (stereo partly specified) | 0.33% (inactive) | -2.42%
COc1ccc(/C=C(\C#N)C(=O)Nc2cc(S(=O)(=O)N3CCOCC3)ccc2N2CCCC2)cc1 | -4.53% (inactive) | 
COc1ccc(-c2nc(-c3ccccn3)no2)cc1 | -2.71% (inactive) | 
COC(=O)c1ccccc1N(C)S(C)(=O)=O | -6.11% (inactive) | 
COc1ccccc1N1CCN(CCNC(=O)Nc2cccc(C)c2C)CC1 | -5.61% (inactive) | 
Cc1ccccc1NC(=O)c1cccc(N2C(=O)C3CCCCC3C2=O)c1 (stereo unspecified) | -9.97% (inactive) | 
CN(C1CCCCC1)S(=O)(=O)c1ccc(S(=O)(=O)N2CCN(C(=O)c3ccccc3F)CC2)cc1 | -5.65% (inactive) | 

SMILES | inhibition | inhibition (measured here: pilot screen replicate inhibition)
Cc1onc(-c2ccccc2)c1C(=O)Nc1ccc(Cl)cn1 | -2.24% (inactive) | 
Cc1cc(NC(=O)CSCc2nc(-c3cccc(F)c3)oc2C)no1 | 4.17% (inactive) | 
COc1ccc(N(CC(=O)NCCSC2CCCCC2)S(=O)(=O)c2ccc(C)cc2)cc1 | -4.51% (inactive) | 
CC1CCCN(C2=C(Cl)C(=O)N(c3cccc(Cl)c3)C2=O)C1 (stereo unspecified) | 5.18% (inactive) | 
O=C1C(Cl)=C(N2CCCCCC2)C(=O)N1c1ccccc1 | -0.82% (inactive) | 
O=C1C(Cl)=C(N2CCCCCC2)C(=O)N1c1ccc(Cl)cc1 | 2.94% (inactive) | 
Cc1ccc(N2C(=O)C(Cl)=C(N3CCOCC3)C2=O)c(C)c1 | 5.79% (inactive) | 
CN1CCN(C2=C(Cl)C(=O)N(c3cccc(Cl)c3)C2=O)CC1 | 12.9% (inactive) | 
Cc1cccc(N2C(=O)CC(N3CCOCC3)C2=O)c1 (stereo unspecified) | 0% (inactive) | 
COc1cc(C(=O)C(O)c2ccc(O)c(OC)c2)ccc1O (stereo unspecified) | 0% (inactive) | 
CN(Cc1cnn(-c2ccc(F)cc2)c1)Cc1nc(Cc2ccccc2)no1 | -8.38% (inactive) | 
COC(=O)c1ccccc1C(=O)N1CCC(CCC(=O)NC2CC2)CC1 | -9.72% (inactive) | 
CC(C)NC(=O)CSc1nccc(-c2cccs2)n1 | 6.26% (inactive) | 
CC(=O)C1=NN(c2ccccc2)C2(S1)S/C(=C\c1ccccc1)C(=O)N2c1ccccc1 (stereo unspecified) | 3.22% (inactive) | 
Cc1ccc(SCCc2cc[n+](CC(=O)c3ccccc3)cc2)cc1 | -23.5% (inactive) | 
CCOc1ccc(-n2c(SCc3cc(=O)oc4cc(C)ccc34)nnc2-c2cccnc2)cc1 | -5.85% (inactive) | 
COCC(COS(N)(=O)=O)Cc1ccccc1 (stereo unspecified) | -5.61% (inactive) | 
C/C(=N\NS(=O)(=O)c1ccccc1)c1ccc2c(c1)OCCO2 | -5.78% (inactive) | 
CC(=O)NCCc1nc2cc(NC(=O)c3ccc(F)cc3)ccc2n1C | 0.65% (inactive) | 
COc1ccc(C2=CC(=O)CC(C)(C)C2)cc1OC | -7.08% (inactive) | 
CCn1c(CNC(=O)c2ccccc2F)nnc1SCC(=O)Nc1nncs1 | -2.93% (inactive) | 
O=C1C(Cl)=C(N2CCCC2)C(=O)N1c1ccc(F)cc1 | 10.2% (inactive) | 
Cc1ccc(N2C(=O)C(Cl)=C(N3CCCCCC3)C2=O)c(C)c1 | -10.4% (inactive) | 
Cc1ccc(N2C(=O)C(Cl)=C(NCCO)C2=O)c(C)c1 | -3.68% (inactive) | 

SMILES | inhibition | inhibition (measured here: pilot screen replicate inhibition)
O=C1C(Cl)=C(N2CCCCCC2)C(=O)N1c1ccc(Br)cc1 | 4.71% (inactive) | 
COC(=O)c1cccc(N2C(=O)c3cccnc3C2=O)c1 | 1.12% (inactive) | 
COC(=O)c1cccc(N2C(=O)C3CC=CCC3C2=O)c1 (stereo unspecified) | -7.22% (inactive) | 
N=C1c2ccccc2CN1NC(=O)CC12CC3CC(CC(C3)C1)C2 | -6.39% (inactive) | 
COc1ccc(NCc2nnc(SCC#N)n2-c2ccccc2OC)cc1 | 4.71% (inactive) | 
O=C(COC(=O)COc1ccccc1)NC12CC3CC(CC(C3)C1)C2 | 3.65% (inactive) | 
CC1=CC(C)(C)N(C(=O)CN2C(=O)CCC2=O)c2ccccc21 | 4.64% (inactive) | 
C/C(=N\OCC(=O)Nc1cc(C)cc(C)c1)c1ccc2c(c1)OCCO2 | -2.91% (inactive) | 
O=C1COC(c2ccccc2O)=NN1CCCl | 4.57% (inactive) | 
O=C(CN1C(=O)NC2(CCCC2)C1=O)OCCOc1ccc(Br)cc1 | -1.44% (inactive) | 
CCOC(=O)[C@H](C)N1[C@H](C)[C@H](c2ccccc2)Oc2ccc(Cl)cc2S1(=O)=O | -5.21% (inactive) | 
Cc1ccc2cc(C=O)c(Cl)nc2c1 | -3.88% (inactive) | 
Cc1ccc2cc(C=O)c(N(C)C)nc2c1 | 1.3% (inactive) | 
COc1ccc(C(=O)NC2CCCCCCC2)cc1OC | -1.55% (inactive) | 
CN=c1scc(-c2ccccc2F)n1/N=C/c1ccc(O)c(O)c1O | 26.9% (inactive) | 
CCN=c1scc(C)n1/N=C/c1cc(Br)c(O)c(Br)c1 | 9.36% (inactive) | 
CC(C)N=c1scc(-c2cccs2)n1/N=C/c1ccc(O)c(O)c1O | 16.7% (inactive) | 
CCN=c1scc(-c2ccco2)n1/N=C/c1ccc(O)cc1 | 4.53% (inactive) | 
CCN=c1scc(C)n1/N=C/c1ccsc1 | 2.4% (inactive) | 
CN=c1scc(C)n1/N=C/c1ccc(O)cc1O | 2.07% (inactive) | 
CN=c1scc(-c2cccs2)n1/N=C/c1ccccc1O | -0.73% (inactive) | 
CN=c1scc(-c2ccco2)n1/N=C/c1ccc(O)c(O)c1 | -2.15% (inactive) | 
COc1ccc(S(=O)(=O)NCCCN2CCCC2=O)cc1OC | -6.1% (inactive) | 
